As a reminder, the AC50 is the concentration at which the activity in the assay is half-maximal.

Active and inactive are the calls of the source. How the source made its calls: active means hit-call score of the fitted dose curve at least 0.9, where 1 is the maximum; inactive means score below 0.9.

Assay [1] can be described thus: ATG_E_Box_CIS: Attagene CIS-FACTORIAL HepG2 Assay for human Enhancer Box (E-box) (AID 2282936). The conditions noted are these: HepG2 E-box cis-reporter transcription, actives raise or lower the signal. The method, boiled down:
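Endogenous transcription factor activity was sensed in human HepG2 liver cells through transfected cis-promoter reporter units. After 24 h of dosing, total RNA was reverse-transcribed and reporter cDNA resolved by capillary electrophoresis.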

Assay [2] is described as follows: ATG_M_61_CIS: Attagene CIS-FACTORIAL HepG2 Assay for M61 Transcription Factor (Internal Marker) (AID 2282937). The conditions noted are these: HepG2 Attagene CIS-FACTORIAL M61 internal marker reporter; actives raise or lower the signal. The essentials: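 Multiplexed reporter mRNA assay, HepG2 human hepatoma cells, 24 h treatment. Signal: FAM-labelled, HpaI-digested RT-PCR fragments by CE. Fit: bidirectional, baseline DMSO.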

Assay [3] is described as follows: ATG_EGR_CIS: Attagene CIS-FACTORIAL HepG2 Assay for human Early Growth Response 1 (EGR1) (AID 2282938). The conditions noted are these: HepG2 Attagene CIS-FACTORIAL EGR reporter mRNA; actives raise or lower the signal. The method, boiled down:
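Multiplexed cis-reporter system in human hepatoma HepG2 cells, transiently transfected. Cells are dosed for 24 h; reporter transcripts are amplified, fluorescently tagged and sized by capillary electrophoresis, with DMSO as negative control.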

The nature of assay [4]: ATG_M_19_CIS: Attagene CIS-FACTORIAL HepG2 Assay for M19 Transcription Factor (Internal Marker) (AID 2282939). The conditions noted are these: HepG2 Attagene CIS-FACTORIAL M19 internal marker reporter; actives raise or lower the signal. The method, boiled down:
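Transfect HepG2 with MRTU reporter library → dose chemical, 24 h → isolate total RNA, reverse-transcribe with oligo(dT) → PCR, 6-FAM label, HpaI cut (2 h, 37 C) → capillary electrophoresis. Bidirectional fit vs DMSO.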

A short description of assay [5]: ATG_ERE_CIS: Attagene CIS-FACTORIAL HepG2 Assay for Estrogen Response Element (ERE) (AID 2282940). The conditions noted are these: HepG2 ERE cis-reporter, Attagene RNA transcript; actives raise or lower the signal. The method, boiled down: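 Transient MRTU transfection of human HepG2; cis-element promoters; 24 h dosing; total RNA → RT (oligo dT) → PCR → 6-FAM primer extension → HpaI digest → CE fluorescence. Bidirectional fit, DMSO baseline.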

Assay [6] can be described thus: ATG_Ets_CIS: Attagene CIS-FACTORIAL HepG2 Assay for human Erythroblast Transformation Specific (ETS) (AID 2282941). The conditions noted are these: HepG2 ETS cis-reporter transcription, actives raise or lower the signal. The essentials: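 Multiplexed reporter transcript profiling: HepG2, 24 h treatment, total RNA to cDNA, PCR, 6-FAM labelling, HpaI cut, capillary electrophoresis. Gain- or loss-of-signal fitted against DMSO.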

Assay [7] deals with Hepatocyte nuclear factor 3-beta (Homo sapiens) (UniProt Q9Y261). Description: ATG_FoxA2_CIS: Attagene CIS-FACTORIAL HepG2 Assay for human Forkhead box A2 (FOXA2) (AID 2282942). The conditions noted are these: HepG2 cis-reporter transcription factor activity, 24 h; actives raise or lower the signal. The method, boiled down:
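Multiplexed cis-element reporter assay in transiently transfected HepG2. Twenty-four hours post-dosing, RNA was reverse-transcribed, amplified, FAM-labelled, HpaI-digested and separated by CE. Activity gain or loss relative to DMSO.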

A short description of assay [8]: ATG_FoxO_CIS: Attagene CIS-FACTORIAL HepG2 Assay for human Forkhead box O (FoxO) (AID 2282943). The conditions noted are these: HepG2 Attagene cis-reporter, FoxO element, mRNA; actives raise or lower the signal. The essentials: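 24 h chemical exposure, HepG2 with transient cis-MRTU transfection. RNA extraction, oligo(dT) RT, reporter-specific PCR, primer-extension labelling, HpaI digestion, CE fragment analysis; bidirectional fit, DMSO baseline.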

Assay [9] is described as follows: ATG_GATA_CIS: Attagene CIS-FACTORIAL HepG2 Assay for human GATA Binding Protein (AID 2282944). The conditions noted are these: HepG2 GATA cis-element reporter, Attagene multiplex mRNA; actives raise or lower the signal. The essentials: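 Transient MRTU transfection, HepG2, 24 h compound exposure. Total RNA → oligo(dT) RT → PCR → 6-FAM primer extension → HpaI cut → CE. Bidirectional fit vs DMSO.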

A short description of assay [10]: ATG_GLI_CIS: Attagene CIS-FACTORIAL HepG2 Assay for human Zinc Finger Protein GLI1 (AID 2282945). The conditions noted are these: HepG2, Attagene cis-factorial reporter mRNA, GLI element; actives raise or lower the signal. The essentials: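 HepG2 cells transiently transfected with cis-promoter multiplexed reporter units report endogenous transcription factor activity. After 24 h chemical exposure, reporter mRNA was quantified by RT-PCR, 6-FAM labelling, HpaI digestion and capillary electrophoresis, with bidirectional fitting against DMSO.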

Assay [11] can be described thus: ATG_GRE_CIS: Attagene CIS-FACTORIAL HepG2 Assay for human Glucocorticoid Response Elements (GRE) (AID 2282947). The conditions noted are these: HepG2 GRE cis-reporter, Attagene multiplex mRNA; actives raise or lower the signal. The method, boiled down:
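Cells (HepG2) bearing transfected cis-promoter reporter transcription units were treated with chemical for 24 hours. Reporter mRNA was measured via RT-PCR with capillary electrophoresis, and activity was fitted in both directions relative to DMSO.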

A short description of assay [12]: ATG_ISRE_CIS: Attagene CIS-FACTORIAL HepG2 Assay for human Interferon Regulatory Factor 1 (IRF1) binding to an Interferon-Stimulated Response Element (ISRE) (AID 2282948). The conditions noted are these: HepG2 ISRE cis-reporter (Attagene), mRNA transcription readout; actives raise or lower the signal. The essentials: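 Signal reflects induction or loss of ISRE-linked reporter mRNA in transiently transfected HepG2 cells after a 24 h treatment, detected by fluorescent RT-PCR fragments on capillary electrophoresis and normalised to DMSO.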

Assay [13] is described as follows: ATG_M_32_CIS: Attagene CIS-FACTORIAL HepG2 Assay for M32 Transcription Factor (Internal Marker) (AID 2282949).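 Further: background control marker of the multiplexed CIS panel rather than a real target.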 The conditions noted are these: HepG2 Attagene cis-factorial M32 reporter, mRNA; actives raise or lower the signal. The essentials:
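HepG2 human liver cells transiently transfected with cis-promoter-driven multiple reporter transcription units, dosed 24 h. Reporter mRNA quantified by RT-PCR, FAM-labelled primer extension, HpaI digest and capillary electrophoresis; bidirectional fit versus DMSO baseline.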

Assay [14] in a line: ATG_M_06_CIS: Attagene CIS-FACTORIAL HepG2 Assay for M06 Transcription Factor (Internal Marker) (AID 2282950). The conditions noted are these: HepG2 Attagene CIS-FACTORIAL M06 internal marker reporter; actives raise or lower the signal. The essentials:
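Read-out is fluorescence of labelled reporter cDNA fragments resolved by capillary electrophoresis after RT-PCR. Cells: HepG2 carrying transfected cis-promoter reporter units, treated 24 h. Gain or loss of signal fitted relative to DMSO.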

The target in assay [15] is Hypoxia-inducible factor 1-alpha (Homo sapiens) (UniProt Q16665). The assay is described as follows: ATG_HIF1a_CIS: Attagene CIS-FACTORIAL HepG2 Assay for human Hypoxia Inducible Factor 1 (HIF1A) (AID 2282951). The conditions noted are these: HepG2 Attagene cis-factorial HIF1a reporter transcription; actives raise or lower the signal. The method, boiled down: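 Cis-element reporter constructs were transiently transfected into HepG2 cells, which were treated for 24 h; reporter RNA was reverse-transcribed, amplified, labelled and resolved by capillary electrophoresis.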

Assay [16] addresses Hepatocyte nuclear factor 6 (Homo sapiens) (UniProt Q9UBC0). Description: ATG_HNF6_CIS: Attagene CIS-FACTORIAL HepG2 Assay for human Hepatocyte Nuclear Factor 6 (HNF6) (AID 2282952). The conditions noted are these: HepG2 Attagene cis-factorial HNF6 reporter transcription; actives raise or lower the signal. The method, boiled down:
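First, HepG2 cells were transfected with the multiplexed cis reporter library and dosed with chemical for 24 h. Next, RNA was reverse-transcribed, PCR-amplified and fluorescently labelled. Finally, HpaI-digested fragments were read by capillary electrophoresis.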

Assay [17] in a line: ATG_MRE_CIS: Attagene CIS-FACTORIAL HepG2 Assay for human Metal Responsive Element (MRE) (AID 2282954). The conditions noted are these: HepG2 MRE cis-reporter transcription, Attagene multiplex; actives raise or lower the signal. The essentials:
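Cells were transfected with cis-promoter reporter transcription units, then dosed for 24 h. RNA was reverse-transcribed, amplified, fluorescently labelled and resolved by capillary electrophoresis, and activity was fitted in both directions relative to DMSO.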

Assay [18] can be described thus: ATG_PBREM_CIS: Attagene CIS-FACTORIAL HepG2 Assay for human Phenobarbital-responsive Enhancer Module (PBREM) (AID 2282955). The conditions noted are these: HepG2 PBREM cis-reporter, Attagene multiplexed transcription; actives raise or lower the signal. The essentials: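 Multiplexed cis-reporter readout in human hepatoma HepG2 cells; PBREM-regulated transcript quantified after 24 h exposure by fluorescent RT-PCR fragment analysis. Signal changes up or down fitted relative to DMSO.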

Assay [19] concerns the target Heat shock factor protein 1 (Homo sapiens) (UniProt Q00613). The assay is described as follows: ATG_HSE_CIS: Attagene CIS-FACTORIAL HepG2 Assay for human Heat Shock Transcription Factor 1 (HSE) (AID 2282953). The conditions noted are these: HepG2 HSE cis-reporter, Attagene RNA transcription; actives raise or lower the signal. The method, boiled down: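 HepG2, transient MRTU transfection, cis-promoter reporters (endogenous TF activity). 24 h compound. RNA → oligo(dT) RT → PCR → 6-FAM primer extension → HpaI cut → CE. Bidirectional fit vs DMSO.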

Hypoxia-inducible factor 1-alpha (Homo sapiens), sequence (Q16665 whole entry, looked up): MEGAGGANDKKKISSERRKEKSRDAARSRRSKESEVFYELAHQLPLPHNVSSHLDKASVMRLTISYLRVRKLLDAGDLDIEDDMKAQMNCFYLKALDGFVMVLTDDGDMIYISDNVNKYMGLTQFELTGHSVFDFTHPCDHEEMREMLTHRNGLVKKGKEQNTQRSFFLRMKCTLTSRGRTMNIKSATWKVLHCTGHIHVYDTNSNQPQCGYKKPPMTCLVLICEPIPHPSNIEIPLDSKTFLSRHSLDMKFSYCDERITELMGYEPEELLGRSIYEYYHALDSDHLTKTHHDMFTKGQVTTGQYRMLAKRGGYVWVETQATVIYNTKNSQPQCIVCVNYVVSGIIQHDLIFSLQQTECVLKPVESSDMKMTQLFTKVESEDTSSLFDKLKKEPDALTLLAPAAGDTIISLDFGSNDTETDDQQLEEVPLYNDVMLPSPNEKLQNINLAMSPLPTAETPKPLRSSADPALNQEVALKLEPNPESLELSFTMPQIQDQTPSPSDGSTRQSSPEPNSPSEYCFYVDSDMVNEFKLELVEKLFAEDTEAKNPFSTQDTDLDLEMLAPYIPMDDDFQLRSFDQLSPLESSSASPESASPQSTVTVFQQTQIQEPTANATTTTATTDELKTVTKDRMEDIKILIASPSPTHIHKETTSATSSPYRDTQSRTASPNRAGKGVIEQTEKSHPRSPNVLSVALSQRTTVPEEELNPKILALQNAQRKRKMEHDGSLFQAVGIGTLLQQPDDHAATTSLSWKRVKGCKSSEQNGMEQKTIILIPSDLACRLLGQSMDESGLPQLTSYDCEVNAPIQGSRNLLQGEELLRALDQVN
Hepatocyte nuclear factor 3-beta (Homo sapiens), sequence (Q9Y261 whole entry, looked up): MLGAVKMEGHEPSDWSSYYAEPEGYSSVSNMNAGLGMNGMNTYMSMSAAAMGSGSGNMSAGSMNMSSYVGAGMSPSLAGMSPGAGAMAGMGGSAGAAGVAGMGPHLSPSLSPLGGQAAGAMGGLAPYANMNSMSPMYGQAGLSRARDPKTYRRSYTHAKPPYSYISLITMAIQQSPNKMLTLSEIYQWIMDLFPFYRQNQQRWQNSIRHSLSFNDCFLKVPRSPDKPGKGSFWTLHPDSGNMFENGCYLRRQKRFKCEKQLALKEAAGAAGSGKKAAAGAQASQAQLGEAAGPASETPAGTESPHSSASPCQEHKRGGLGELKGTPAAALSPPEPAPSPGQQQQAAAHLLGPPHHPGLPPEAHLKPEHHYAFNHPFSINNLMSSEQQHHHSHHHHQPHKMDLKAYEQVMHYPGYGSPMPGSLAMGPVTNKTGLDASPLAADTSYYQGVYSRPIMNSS
Hepatocyte nuclear factor 6 (Homo sapiens), sequence (Q9UBC0 whole entry, looked up, the tested form may be a part): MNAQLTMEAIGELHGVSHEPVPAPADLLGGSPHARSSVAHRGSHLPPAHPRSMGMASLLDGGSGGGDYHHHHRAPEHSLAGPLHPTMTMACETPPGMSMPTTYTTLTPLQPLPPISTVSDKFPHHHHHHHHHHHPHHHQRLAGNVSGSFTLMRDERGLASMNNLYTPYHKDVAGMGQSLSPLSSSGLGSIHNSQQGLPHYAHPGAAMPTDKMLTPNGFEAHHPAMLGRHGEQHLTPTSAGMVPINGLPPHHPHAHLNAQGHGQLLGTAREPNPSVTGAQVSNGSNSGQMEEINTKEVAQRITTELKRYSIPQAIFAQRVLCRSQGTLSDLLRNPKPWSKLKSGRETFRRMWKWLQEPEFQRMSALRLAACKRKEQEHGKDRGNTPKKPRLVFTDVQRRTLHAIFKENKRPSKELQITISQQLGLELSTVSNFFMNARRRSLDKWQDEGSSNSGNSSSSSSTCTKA
Heat shock factor protein 1 (Homo sapiens), sequence (Q00613 whole entry, looked up): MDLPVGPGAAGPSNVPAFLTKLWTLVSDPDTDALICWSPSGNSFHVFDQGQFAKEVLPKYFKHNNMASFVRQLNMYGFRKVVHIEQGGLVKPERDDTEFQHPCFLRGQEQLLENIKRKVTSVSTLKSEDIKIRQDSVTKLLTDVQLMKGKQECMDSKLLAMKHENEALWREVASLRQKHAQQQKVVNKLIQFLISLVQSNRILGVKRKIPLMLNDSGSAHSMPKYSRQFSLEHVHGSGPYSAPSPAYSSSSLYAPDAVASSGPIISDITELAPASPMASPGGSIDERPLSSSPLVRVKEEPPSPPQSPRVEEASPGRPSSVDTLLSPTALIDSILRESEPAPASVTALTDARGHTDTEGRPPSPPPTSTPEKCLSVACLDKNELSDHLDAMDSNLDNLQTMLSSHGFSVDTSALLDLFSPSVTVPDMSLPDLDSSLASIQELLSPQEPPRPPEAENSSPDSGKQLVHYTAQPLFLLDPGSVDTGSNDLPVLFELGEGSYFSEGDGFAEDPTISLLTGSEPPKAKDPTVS

As to `COc1ccc2nc(N)sc2c1`, the outcome in assay [1], in [2], in assay [3], in assay [4], in assay [5] and in assay [6] was inactive. The call in [7], in assay [8], in assay [9], in [10], in assay [11] and in assay [12] was inactive. Besides, the call in assay [13], in assay [14], in [15], in assay [16], in [17] and in assay [18] was inactive.
As to `C=CC(=O)OCCOC(=O)C=C`, the AC50 in assay [1] was 27.3 µM (active); in assay [3], 27.4 µM (active); in assay [6], 27.2 µM (active); in assay [12], 25.6 µM (active); in [17], 27.5 µM (active). The compound was called inactive in assay [2], in [4], in assay [5], in [7], in assay [8] and in [9]. The call in [10], in [11], in [13], in assay [14], in [15] and in assay [16] was inactive. In addition, the result in assay [18] was inactive.
In the case of `CNC(=S)N(C)C`, the outcome in [1], in assay [2], in assay [3], in assay [4], in [5] and in [6] was inactive. For the same compound, the call in assay [7], in assay [8], in [9], in [10], in assay [11] and in assay [12] was inactive. The outcome in [13], in assay [14], in assay [15], in [16], in assay [19] and in assay [17] was inactive. In assay [18], the result was inactive.
Consider `CCC(=O)Oc1ccc(/C(CC)=C(\CC)c2ccc(OC(=O)CC)cc2)cc1`, for which the AC50 was 20.4 µM (active) in assay [1]; 45.1 µM (active) in assay [3]; 0.0825 µM (active) in assay [5]; 51.5 µM (active) in assay [10]; 16.9 µM (active) in assay [12]; 29.1 µM (active) in assay [19]. In [17], the half-maximal activity concentration (AC50) was 30.6 µM (active). Besides, the compound was called inactive in assay [2], in assay [4], in assay [6], in assay [7], in assay [8] and in assay [9]. The compound was called inactive in assay [11], in assay [13], in assay [14] and in assay [16].

The values above are taken from PubChem BioAssay (EPA / NIEHS).
